Only some compounds are listed: those with a hit (about 18% of all), similar ones and a draw of the others.
DT40 TDP1 no CPT: qHTS for Inhibitors of human tyrosyl-DNA phosphodiesterase 1 (TDP1): qHTS in cells in absence of CPT | DT40 Tdp1-/- hTDP1 cells, no CPT, ATP luminescence, 48 h | Potency, µM (titrated, usually from 46.2 µM), for inactives: at the highest dose activity change, negative = growth inhibition, hits mostly inhibitors | 420,000 tested, 15% active | AID 686978, 2013; note: potency is the fitted concentration of half-maximal effect; nearly all actives have a fitted effect of over 55% in size
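Camptothecin absent (DMSO only). Human TDP1-complemented DT40 knockout cells, 400 cells/well, 37 °C for minimum 48 hr; ATP measured via CellTiter-Glo, 30 min dark incubation, luminescence.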
VP16 counter: VP16 counterscreen qHTS for inhibitors of ROR gamma transcriptional activity; Drosophila S2 Gal4-VP16 UAS-luciferase, luminescence, 20 h; Potency, µM (top dose mostly 53.6 µM), for the others: at the top dose activity, negative = inhibition, actives largely listed as inhibitors; 310,000 tested, 3.5% active;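 note: Gal4-VP16 expression switched on by copper sulfate through the metallothionein promoter; potency is the fitted concentration of half-maximal effect; nearly all actives have a fitted effect of over 50% in size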
IL1B secr inh: qHTS for Inhibitors of Inflammasome Signaling: IL-1-beta AlphaLISA Primary Screen. 360,000 tested, 4.7% active. activity change, % at 57.5 µM. THP-1 LPS/ATP IL-1B secretion, AlphaLISA, 16 h; active compounds read low. AID 743279, 2014; in the data active = activity change below about -50%; inconclusive = mostly about -30% to -49%
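THP-1 cells pretreated 1 hr with compounds (up to 57.5 uM final), then stimulated with LPS (250 ng/mL final) plus ATP (1.25 mM final); secreted IL-1B measured by AlphaLISA after 16 hr, decreased signal indicating inhibition.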
DT40 TDP1 CPT: qHTS for Inhibitors of human tyrosyl-DNA phosphodiesterase 1 (TDP1): qHTS in cells in presence of CPT. Potency, µM (doses to about 46.2 µM), for the others: at the highest dose activity change, negative = growth inhibition, most hits filed as inhibitors. AID 686979, 2013. 420,000 tested, 12% active. chicken DT40 Tdp1-/-;hTDP1 cells + 20 nM CPT, ATP luminescence, 48 h; note: potency is the fitted concentration of half-maximal effect; nearly all actives have a fitted effect of over 55% in size
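Chicken DT40 Tdp1-/- cells stably complemented with human TDP1 were seeded at 400 cells/well in medium containing 20 nM camptothecin, exposed to pin-transferred compounds, and grown at 37 °C for at least 48 hr. Viability was read as ATP luminescence.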
RORgamma inh: qHTS for inhibitors of ROR gamma transcriptional activity | Nuclear receptor ROR-gamma (Mus musculus), P51450 | Drosophila S2 Gal4-RORgamma UAS-luciferase reporter, 20 h | Potency, µM (doses to about 53.6 µM), for inactives: top-dose activity change, negative = inhibition, most hits filed as inhibitors | 310,000 tested, 5.4% active | AID 2551, 2010; note: potency is the fitted concentration of half-maximal effect; nearly all actives have a fitted effect of over 60% in size
Target sequence (P51450 whole entry, looked up, the tested form may be a part): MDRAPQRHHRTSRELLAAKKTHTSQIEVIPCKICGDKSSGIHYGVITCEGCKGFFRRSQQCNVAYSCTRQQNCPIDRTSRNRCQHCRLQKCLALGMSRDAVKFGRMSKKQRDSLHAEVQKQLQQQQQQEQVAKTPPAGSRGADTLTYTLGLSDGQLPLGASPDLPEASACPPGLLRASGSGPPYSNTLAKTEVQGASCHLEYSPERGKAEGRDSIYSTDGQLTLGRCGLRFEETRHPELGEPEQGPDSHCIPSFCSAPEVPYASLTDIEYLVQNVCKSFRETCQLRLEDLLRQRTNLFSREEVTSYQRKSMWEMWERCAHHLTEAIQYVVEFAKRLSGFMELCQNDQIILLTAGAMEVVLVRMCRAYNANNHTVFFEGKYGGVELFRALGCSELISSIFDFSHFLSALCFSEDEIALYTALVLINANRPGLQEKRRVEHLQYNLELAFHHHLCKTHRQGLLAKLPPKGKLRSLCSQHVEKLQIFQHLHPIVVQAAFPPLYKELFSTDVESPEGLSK
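Read-out: Photinus luciferase luminescence; inhibitors lower reporter signal. Insect Schneider cells with Gal4-ROR gamma fusion under metallothionein promoter, UAS reporter; 700 uM final copper sulfate induction, 20 hr, ambient temperature.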
LDHA block: qHTS assay for inhibitors of human lactate dehydrogenase; purified LDHA, NADH/diaphorase-resazurin fluorescence; active compounds read low; activity change, % (values are at about 110 or 230 µM); 480,000 tested, 0.15% active; AID 1347041, 2019; in the data active = activity change below about -30%; inconclusive = mostly about -25% to -30%;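 note: plate controls were DMSO wells for no effect and wells without enzyme for full effect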
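LDH5 2 nM; NADH 0.06 mM, pyruvate 0.2 mM; 200 mM Tris pH 7.4, EDTA, Tween-20; 5 min RT. Detection: diaphorase 0.133 mg/mL + resazurin 37 µM, fluorescence ex540/em590 at 0 and 20 min; normalized to enzyme-free and DMSO wells.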
An asterisk follows results filed as active; ? = inconclusive; / = no result shown; [ ] = dose if it differs, or a comment. Unless noted, calls come from the whole dose curve; as a rule, active = well fitted curve in the direction sought with a large enough effect; inconclusive = small, poorly fitted or top-dose-only effect, or another doubt; inactive = no such curve, though single readings can be large; an effect the other way counts as inactive or inconclusive. Unless noted, % is set by controls: 0 for no effect and ±100 for the full control effect.

SMILES | DT40 TDP1 no CPT | VP16 counter | IL1B secr inh | DT40 TDP1 CPT | RORgamma inh | LDHA block
O=C1CN(C(=O)CCn2c(-c3ccccc3)cc3ccccc32)CCN1 | / | / | / | / | / | -3.0
Cc1ccc(C)c(NC(=O)COC(=O)CC2c3ccccc3CCN2S(=O)(=O)c2ccc(F)cc2)c1 (stereo not drawn) | ? | -10.8% | 0.0 | -14.0% | 35.3% | -0.8
O=C(CCc1ccsc1)Nc1cccc(N2CCCC2=O)c1 | / | / | / | / | / | -16.0
COc1cc2cc(C(=O)N[C@H](C(=O)Nc3nccs3)C(C)C)n(C)c2c(OC)c1OC | / | / | / | / | / | 3.8
CCCC(=O)Nc1ccc(C(=O)NCCc2ccccc2)cc1 | / | / | / | / | / | 4.7
CCOC(=O)[C@]12CCCC=C1N(Cc1ccc(Cl)cc1Cl)C(=O)[C@H](CC(=O)NCc1ccccc1)C2 | ? | / | 0.0 | ? | / | 1.5
CC1(C)Cc2c(sc3nnn(Cc4ccc(Cl)cc4)c(=O)c23)CO1 | 13µM* | ? | -8.9 | ? | ? | 4.6
COc1cc(C2C(C(=O)Nc3ccc(C)cc3C)=C(C)Nc3nc(SCc4ccccc4)nn32)cc(OC)c1OC (stereo not drawn) | 23.1µM* | / | / | 20.6µM* | / | -12.3
Cc1csc(NC(=O)Cc2ccc(OCc3c(C)noc3C)cc2)n1 | / | / | / | / | / | 0.1
CCOc1cc(C2CC(=O)N3CN(c4ccccc4)CSC3=C2C#N)cc(Br)c1O (stereo not drawn) | / | / | / | / | / | 16.4
CCNC1=C(Cl)C(=O)c2ccccc2C1=O | 23.1µM* | -3.2% | 15.1 | 18.4µM* | ? | 7.4
CCOC(=O)c1c(C)sc2c1N(C(=O)CN(CC)CC)c1cc(Cl)ccc1S2 | ? | -1.4% | -20.0 | 18.4µM* | 17.7% | -8.7
CC(=O)Nc1ccc(S(=O)(=O)N(Cc2cc3ccc(C)cc3[nH]c2=O)CC2CCCO2)cc1 (stereo not drawn) | ? | 16.1% | -9.0 | -21.0% | 15.6% | -3.0
CCCCNc1c(-c2ccc(-c3ccc(OC)cc3)c(OC)c2)nc2ccccn12 | 13µM* | / | -75.1* | 18.4µM* | / | 0.8
Cc1ccc(-c2c3c(=O)n(C)c(=O)n(C)c3c3n2-c2ccccc2NC3c2ccc(C)cc2O)cc1 (stereo not drawn) | 20.6µM* | / | / | 20.6µM* | / | 6.7
CCOc1ccc(NC(=O)Nc2ccc3snnc3c2)cc1 | 16.4µM* | / | / | ? | / | 0.9
O=c1[nH]c(Cc2ccccc2)nc2c1oc1ccccc12 | ? | 11.8% | 0.0 | 6.51µM* | 0.5% | -4.2
CC(C)c1nc2c(c(=O)c3ccccc3n2C)c(=O)n1CCc1ccccc1 | 9.2µM* | -1.0% | / | ? | -23.4% | -10.8
N#C/C(=C\c1ccc(O)c(O)c1)C(=O)N1CCc2ccccc21 | 20.6µM* | / | 8.2 | ? | / | -10.8
O=C(NCc1ccc(F)cc1)c1ccc2c(Cl)c3c(nc2c1)CCCC3 | 16.4µM* | / | / | ? | / | -3.1
CC(C)(C)C(=O)NCCc1csc2nc(-c3ccc(F)cc3)nn12 | 14.6µM* | / | / | ? | / | 5.2
COc1ccc(N2CCN(C(=O)c3cc(-c4cc(OC)ccc4OC)nc4ccccc34)CC2)cc1 | 23.1µM* | / | 15.7 | 23.1µM* | / | 7.9
Cc1ccc(-c2cc(C(=O)OCC(N)=O)c3ccccc3n2)cc1 | / | / | / | / | / | -0.7
COc1ccc(CCNC(=O)CCCn2c(=O)c3ccccc3n(Cc3ccccc3)c2=O)cc1OC | 16.4µM* | / | / | ? | / | -8.0
COc1ccc(-c2csc(/C(C#N)=C\c3ccccc3C(F)(F)F)n2)cc1 | / | / | / | / | / | 11.7
SMILES | DT40 TDP1 no CPT | VP16 counter | IL1B secr inh | DT40 TDP1 CPT | RORgamma inh | LDHA block
CCC(=O)N1CCN(c2nnc(-c3ccccc3)c3ccccc23)CC1 | -21.7% | -2.3% | -13.1 | -2.9% | 32.2% | -1.3
CN(Cc1ccccc1)c1ccc(-c2nc(-c3cccnc3)no2)cc1[N+](=O)[O-] | 1.0% | / | / | -6.2% | / | -4.2
CN1CCN(C(c2ccccc2)c2nnnn2C(C)(C)C)CC1 (stereo not drawn) | -9.0% | / | 43.0 | -15.2% | / | 0.9
Cn1cc(CN2CCCC(C(=O)c3ccc(-c4ccccc4)cc3)C2)cn1 (stereo not drawn) | 16.4µM* | -12.9% | -13.3 | -24.1% | 2.3% | 2.8
CSc1ccccc1NC(=O)Nc1ccc(Cl)cc1 | -29.9% | 5.6% | ? | 20.6µM* | 38.8% | -12.4
NC(=O)c1ccccc1N=Cc1ccc(O)cc1 | / | / | / | / | / | 4.8
O=C(Cc1c(Cl)cccc1Cl)Oc1ccc(OCc2ccccc2)cc1 | / | / | / | / | / | -5.5
Cc1c(Cl)cccc1Nc1nn2c(=O)c3ccc(C(=O)N(C)Cc4ccccc4)cc3nc2s1 | ? | / | / | ? | / | -7.2
Cc1ccc(-c2nc(C(=O)NC3CCCCCC3)no2)cc1 | 18.4µM* | / | -5.6 | ? | / | -3.7
O=C(CSc1nc(Nc2ccccc2)c2ccccc2n1)c1ccc(Cl)cc1 | 18.4µM* | / | / | 13µM* | / | -2.8
CC(=O)Nc1ccc(NC(=O)Cn2c(C)cc3ccccc32)cc1 | / | / | / | / | / | 5.8
Cc1cc(C(=O)N/N=C/c2ccco2)c2ccccc2n1 | ? | -10.6% | 14.1 | ? | -3.0% | -10.9
COc1ccc(OC)c(-c2csc(NC(=O)c3nn(C(C)C)c(=O)c4ccccc34)n2)c1 | / | / | / | / | / | -3.5
CSc1nc(SCC(=O)NCc2ccco2)c2c3c(sc2n1)COC(C)(C)C3 | 8.2µM* | 1.2% | 86.3 | 13µM* | 1.2% | -2.2
CCCC(=O)NC(c1ccccc1Cl)c1ccc2cccnc2c1O (stereo not drawn) | 5.17µM* | 4.47µM* | 107.5 | 3.26µM* | 2.82µM* | 5.9
COc1ccc(C=O)c(-c2c(CCO)sc3ccccc23)c1 | ? | / | 43.1 | ? | / | -4.5
CCc1nc2ccc(C(=O)NCc3cccs3)cn2c1N(CC)Cc1cccc(Br)c1 | 11.6µM* | / | -54.2* | 20.6µM* | / | 0.5
Cc1cc(Br)cn2c(Cc3cccc(F)c3)c(-c3ccccc3)nc12 | 18.4µM* | / | 0.0 | 29.1µM* | / | -3.9
COCCCn1c(SCc2nnc(-c3ccccc3)o2)nc2sc3c(c2c1=O)CCC3 | ? | 5.1% | 16.0 | ? | -9.4% | -4.4
COCCCNc1nc2c(c(=O)n(C)c(=O)n2C)n1Cc1cccc(Cl)c1 | / | / | / | / | / | -2.9
CCN(C#N)c1nc(NC(C)C)nc(NC(C)(C)C)n1 | -2.2% | 27.0% | 42.8 | 7.6% | -9.4% | -10.8
COc1ccc(-c2nc3scc(CCNS(=O)(=O)c4ccc(C)cc4)n3n2)cc1 | ? | / | / | ? | / | -7.8
CCc1nc2ccccc2c(=O)n1NC(=O)c1c(O)c2ccccc2n(CC)c1=O | ? | -8.1% | 60.5 | ? | ? | -39.7*
Oc1ccc(Cl)cc1C1=NNC(c2cccs2)C1 (stereo not drawn) | ? | ? | 2.4 | ? | 5.01µM* | -1.8
